# Results from PubChem BioAssay (NCATS).
# Where “and” joins values, the source holds several entries; their conditions need not be identical. Identical values can stand only once. Results filed as inconclusive are left out. Where a call stands in place of a potency, no number is given. Calls of active or inactive are those of the source. Unless noted, calls come from the whole dose curve; as a rule, active = well fitted curve in the direction sought with a large enough effect; inconclusive = small, poorly fitted or top-dose-only effect, or another doubt; inactive = no such curve, though single readings can be large; an effect the other way counts as inactive or inconclusive.
# Columns and labels:
# [1] = target: Glutaminase kidney isoform, mitochondrial (Homo sapiens) (UniProt O94925); test: qHTS for Inhibitors of Glutaminase (GLS): LOPAC Validation (AID 624146); note: nearly all actives have a fitted effect of over 60% in size; note: potency is the fitted concentration of half-maximal effect
# In short: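 Glutamate formation by hKGA was monitored fluorometrically using coupled glutamate oxidase, HRP and Amplex Red. Substrate was added as 1 mM L-glutamine solution; incubation was 30 min at RT after an initial read.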
# [2] = qHTS of Trypanosoma Brucei Inhibitors: LOPAC Validation (AID 624147)
# In short: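 Quantitative HTS: titrated library compounds versus trypanosomal pyruvate kinase in TEA buffer (pH 7.2) containing KCl, MgCl2, BSA and Tween-20. Reactions were initiated with ADP, 130 uM final. Kinase-Glo Plus luminescence was read after 45 min at RT.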
# [3] = target: Glucagon-like peptide 1 receptor (Homo sapiens) (UniProt P43220); test: qHTS of GLP-1 Receptor Agonists: LOPAC Validation (AID 624148);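 note: higher luminescence signal means agonism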
# In short: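 HEK293 cells stably co-expressing GLP-1R and a cAMP-responsive luciferase reporter, plated 12 hours before compound, then incubated 4-6 hr at 37 deg C. Luminescence read 12 min after detection reagent.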
# [4] = qHTS of Nrf2 Activators: LOPAC Validation (AID 624149)
# In short: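 ARE reporter activation measured in AREc32 firefly luciferase cells after 24 hr compound exposure; Steady-Glo luminescence.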
# [5] = HTS Assay for Allosteric Antagonists of the Human D2 Dopamine Receptor: Hit Validation in HTRF (AID 624455);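 note: stable D1 dopamine receptor cell line scored for blocking the D1 response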
# In short: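 Signal from an HTRF read-out in D1-expressing stable cells gave hit activity as inhibition of the D1 response.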
# [6] = Cell Proliferation Assay against the HBL1 Cell Line (AID 651646); conditions: HBL1 DLBCL cells; at 46.1 µM (top of the series);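 note: cells exposed to compound for 48 h before reading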
# In short: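 HBL1 ABC DLBCL cells, 500/well in RPMI with 5% FBS, treated for 48 h at 37C. Viability read by CellTiter-Glo luminescence, normalized to DMSO as 100% and 9.2 uM bortezomib as 0%.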
# [7] = qHTS Assay for Identification of Small Molecule Agonists for NFkB Signaling Pathway. (AID 624478);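 note: compounds tested together with TNF alpha at its EC50 of 10 pM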
# In short: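 Cells carrying an NFkB response element-driven beta-lactamase gene are co-treated with compound and 10 pM TNF alpha for 5 h, and reporter activity is then read as 460 and 530 nm fluorescence.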
# [8] = qHTS Assay for Identification of Small Molecule Antagonists for NFkB Signaling Pathway. (AID 624479; calls by dose curve;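 note: pathway stimulated with TNF alpha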; note: potency is the fitted concentration of half-maximal effect)
# [9] = Cell Proliferation Assay against the TMD8 Cell Line (Caspase readout at 8 hrs) (AID 651713); note: potency is the fitted concentration of half-maximal effect
# In short: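 Percent activity derived from Caspase-Glo signal, DMSO set to 0% and bortezomib (9.2 uM final) to 100%. TMD8 cells were exposed to compound for 8 h in RPMI with 5% FBS.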
# [10] = qHTS assay for small molecule activators of the p53 signaling pathway (AID 651743; active = well fitted activation curve with a large enough effect in the signal ratio, not every such curve was filed as active; the % refers to the signal ratio; note: potency is the fitted concentration of half-maximal effect); conditions: HCT-116 p53RE-bla, beta-lactamase FRET ratio, 16 h; activation: stronger effect = higher value
# In short: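 HCT-116 p53RE-bla, 4,000 cells/well; 5 h settle; cpd/DMSO 16 h, 37 C; LiveBLAzer B/G 2 h RT; fluorescence intensity.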
# [11] = qHTS assay for small molecule activators of the nuclear factor-kappa B (NF-kB) signaling pathway (AID 651749; active = well fitted activation curve with a large enough effect in the signal ratio; the % refers to the signal ratio); conditions: NF-kB-bla ME-180 cells, beta-lactamase FRET ratio, 16 h; stronger effect = higher value
# In short: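 Incubation lasted 16 hr at 37C in 5% CO2 after 23 nL compound addition to ME-180 NF-kB-bla cells. Activation appears as beta-lactamase-mediated FRET loss.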
# [12] = Cytotoxicity counterscreen for NFkB agonists and antagonists (AID 624476);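 note: cells exposed to compound for 48 hours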; note: potency is the fitted concentration of half-maximal effect
# [13] = qHTS assay for small molecule agonists of the antioxidant response element (ARE) signaling pathway (AID 651741; active = well fitted activation curve with a large enough effect in the signal ratio; the % refers to the signal ratio; note: potency is the fitted concentration of half-maximal effect)
# In short: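 HepG2 ARE-bla cells plated at 2,000 cells/well and incubated 5 h at 37 C/5% CO2 received 23 nL compound in DMSO. After 16 h at 37 C, LiveBLAzer B/G FRET substrate was applied for 2 h at room temperature and fluorescence read.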
# [14] = target: Tumor necrosis factor (Homo sapiens) (UniProt P01375); test: qHTS assay to identify small molecules that stimulate Tumor Necrosis Factor-alpha (TNF-alpha) secretion (AID 651757; active = well fitted curve in the direction sought with a large enough effect in the signal ratio; the % refers to the signal ratio)
# In short: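 Secreted TNF-alpha from compound-treated THP-1 cells (17 hrs, 37 C) was quantified with a homogeneous time-resolved fluorescence antibody assay.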
# [15] = qHTS assay for small molecule disruptors of the mitochondrial membrane potential - 1 hr assay (AID 651754; calls by dose curve; note: potency is the fitted concentration of half-maximal effect; nearly all actives have a fitted effect of over 35% in size)
# In short: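 Steps: seed HepG2 cells and let attach overnight; pin-transfer compound or vehicle; incubate 1 hr at 37C; add Mito-MPS dye for 30 min; read two-channel fluorescence for monomer and aggregate forms.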
# [16] = qHTS assay for small molecule disruptors of the mitochondrial membrane potential - 5 hr assay (AID 651755; calls by dose curve; note: potency is the fitted concentration of half-maximal effect; nearly all actives have a fitted effect of over 40% in size)
# In short: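 HepG2 cells (2,000/well), attached overnight, exposed to compound 5 hr at 37C, then Mito-MPS dye 30 min. Fluorescence read for monomers (490/535 nm) and aggregates (540/590 nm).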
# [17] = S16 Schwann cell PMP22 intronic element beta-lactamase assay (AID 624044; calls by dose curve; note: nearly all actives have a fitted effect of over 15% in size; note: potency is the fitted concentration of half-maximal effect)
# In short: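 Rat S16 Schwann cells with beta-Lac driven by a PMP22 intronic element, compound-treated 24 h at 37 °C. LiveBLAzer FRET B/G read: 460 nm normalized to potassium clavulanate vs DMSO; 535 nm FRET as viability; concentration-effect curves classified.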
# Sequence of Glutaminase kidney isoform, mitochondrial (Homo sapiens) (O94925 whole entry, looked up, canonical isoform): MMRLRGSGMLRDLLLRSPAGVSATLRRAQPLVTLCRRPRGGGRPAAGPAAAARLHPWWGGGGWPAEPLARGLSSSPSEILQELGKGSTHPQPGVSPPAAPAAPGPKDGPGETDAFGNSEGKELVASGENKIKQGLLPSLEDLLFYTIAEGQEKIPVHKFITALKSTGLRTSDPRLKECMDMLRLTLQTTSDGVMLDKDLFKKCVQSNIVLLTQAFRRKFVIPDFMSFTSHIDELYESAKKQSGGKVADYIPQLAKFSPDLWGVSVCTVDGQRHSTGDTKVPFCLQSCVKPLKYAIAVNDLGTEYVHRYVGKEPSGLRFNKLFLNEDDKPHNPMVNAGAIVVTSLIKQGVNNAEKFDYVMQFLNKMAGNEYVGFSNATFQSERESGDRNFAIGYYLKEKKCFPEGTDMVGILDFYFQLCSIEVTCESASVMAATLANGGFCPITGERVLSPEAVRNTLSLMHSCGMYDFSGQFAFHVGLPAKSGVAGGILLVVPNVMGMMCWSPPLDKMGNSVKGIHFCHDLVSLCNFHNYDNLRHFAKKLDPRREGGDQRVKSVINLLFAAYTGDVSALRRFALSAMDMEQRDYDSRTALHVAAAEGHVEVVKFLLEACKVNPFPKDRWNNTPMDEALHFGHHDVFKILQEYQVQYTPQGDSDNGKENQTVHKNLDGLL
# Sequence of Glucagon-like peptide 1 receptor (Homo sapiens) (P43220 whole entry, looked up): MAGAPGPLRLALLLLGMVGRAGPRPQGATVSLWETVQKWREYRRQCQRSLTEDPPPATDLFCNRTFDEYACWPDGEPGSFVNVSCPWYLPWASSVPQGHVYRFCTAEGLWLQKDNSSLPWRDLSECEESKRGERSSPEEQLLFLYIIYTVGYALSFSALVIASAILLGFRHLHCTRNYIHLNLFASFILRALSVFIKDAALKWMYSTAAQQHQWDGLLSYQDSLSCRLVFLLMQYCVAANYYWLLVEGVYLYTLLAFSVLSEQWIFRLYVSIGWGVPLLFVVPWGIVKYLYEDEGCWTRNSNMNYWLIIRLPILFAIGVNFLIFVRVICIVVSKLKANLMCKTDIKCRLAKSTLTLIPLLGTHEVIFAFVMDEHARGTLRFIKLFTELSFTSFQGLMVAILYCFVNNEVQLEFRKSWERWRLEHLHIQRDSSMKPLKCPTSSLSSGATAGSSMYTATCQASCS
# Sequence of Tumor necrosis factor (Homo sapiens) (P01375 whole entry, looked up): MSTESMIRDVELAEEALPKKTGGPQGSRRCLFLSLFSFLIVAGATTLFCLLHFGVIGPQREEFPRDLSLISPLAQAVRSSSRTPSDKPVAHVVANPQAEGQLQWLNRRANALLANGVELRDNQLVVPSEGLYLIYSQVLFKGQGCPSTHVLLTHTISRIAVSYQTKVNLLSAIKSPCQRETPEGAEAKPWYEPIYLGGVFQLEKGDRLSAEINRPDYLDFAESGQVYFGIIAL
structure (smiles),measurement,setting,value
O=c1[nH]c2ccccc2n1C1CCN(CCCC(c2ccc(F)cc2)c2ccc(F)cc2)CC1,Potency,[1],inactive
same,outcome,[2],inactive
same,outcome,[3],inactive
same,outcome,[4],inactive
same,Potency,[5],inactive
CS(=O)c1ccc(-c2nc(-c3ccc(F)cc3)c(-c3ccncc3)[nH]2)cc1 (stereo not given),"viability, percent of control",[6],100%
COC[C@H]1OC(=O)c2coc3c2[C@@]1(C)C1=C(C3=O)C2CCC(=O)[C@@]2(C)C[C@H]1OC(C)=O (stereo not given in full),Potency,[1],11.2 µM (active)
same,outcome,[2],inactive
same,outcome,[3],inactive
same,outcome,[4],inactive
same,Potency,[5],inactive
same,outcome,[7],inactive
same,Potency,[8],13.3 µM (active)
same,"viability, percent of control",[6],61.7%
same,Potency,[9],23.5 µM (active)
C[C@H]1O[C@@H](O[C@H]2[C@@H](O)C[C@H](O[C@H]3[C@@H](O)C[C@H](O[C@H]4CC[C@@]5(C)[C@H](CC[C@@H]6[C@@H]5CC[C@]5(C)[C@@H](C7=CC(=O)OC7)CC[C@]65O)C4)O[C@@H]3C)O[C@@H]2C)C[C@H](O)[C@@H]1O,activation,[10],-10.8% (inactive)
same,activation,[11],-1.01% (inactive)
Cc1cc2c(C(C)C)c(O)c(O)c(C=O)c2c(O)c1-c1c(C)cc2c(C(C)C)c(O)c(O)c(C=O)c2c1O,Potency,[12],4.69 µM (active)
same,Potency,[8],5.95 µM (active)
CN(C)CCN(C)CCc1ccc(Cl)c(Cl)c1,Potency,[12],inactive
same,outcome,[7],inactive
same,"viability, percent of control",[6],73.4%
same,Potency,[9],inactive
C[C@@H]1[C@@H](C(=O)C[C@H]2O[C@@H]3O[C@]4(C)CC[C@@H]5[C@H](C)CC[C@@H]([C@H]2C)[C@@]35OO4)O[C@@H]2O[C@]3(C)CC[C@H]4[C@H](C)CC[C@@H]1[C@@]24OO3,Potency,[12],inactive
same,outcome,[7],inactive
same,Potency,[8],inactive
same,"viability, percent of control",[6],21.3%
same,Potency,[9],inactive
Cc1cccc(C)c1NC(=O)CN1CCCC1=O,Potency,[1],inactive
same,outcome,[2],inactive
same,outcome,[3],inactive
same,outcome,[4],inactive
same,Potency,[5],inactive
CNCC(O)c1ccc(O)cc1 (stereo not given),outcome,[2],inactive
same,outcome,[4],inactive
same,Potency,[5],inactive
same,Potency,[13],inactive
same,activation,[10],-2.83% (inactive)
same,activation,[11],-1.11% (inactive)
same,outcome,[14],inactive
O=c1c(O)c(-c2ccc(O)c(O)c2)oc2cc(O)cc(O)c12,Potency,[8],14.9 µM (active)
same,"viability, percent of control",[6],56.5%
O=C(O)C(=O)c1cn(Cc2ccccc2)c2ccc(-c3ccc(OC(F)(F)F)cc3)cc12,Potency,[12],18.7 µM (active)
same,outcome,[7],inactive
same,Potency,[8],16.8 µM (active)
same,"viability, percent of control",[6],68.4%
same,Potency,[9],inactive
CC(O)(CS(=O)(=O)c1ccc(F)cc1)C(=O)Nc1ccc(C#N)c(C(F)(F)F)c1 (stereo not given),Potency,[1],inactive
same,outcome,[2],inactive
same,outcome,[3],inactive
same,outcome,[4],inactive
same,Potency,[5],inactive
same,Potency,[12],inactive
same,outcome,[7],inactive
same,Potency,[8],inactive
same,"viability, percent of control",[6],95.3%
same,Potency,[9],inactive
CCCN1CCC[C@@H]2Cc3nc(N)ncc3C[C@H]21,Potency,[1],inactive
same,outcome,[2],inactive
same,outcome,[3],inactive
same,outcome,[4],inactive
c1ccc2c(c1)OCC(C1=NCCN1)O2 (stereo not given),Potency,[1],inactive
same,outcome,[2],inactive
same,outcome,[3],inactive
same,Potency,[5],inactive
CC(C)C(=O)Nc1ccc([N+](=O)[O-])c(C(F)(F)F)c1,Potency,[13],61.1 µM (active) and 66.8 µM (active)
same,Potency,[15],42.2 µM (active)
same,Potency,[16],42.2 µM (active)
C[C@@H]1O[C@@H](O[C@H]2C[C@@H](O)[C@]3(CO)[C@H]4[C@H](O)C[C@]5(C)[C@@H](C6=CC(=O)OC6)CC[C@]5(O)[C@@H]4CC[C@]3(O)C2)[C@H](O)[C@H](O)[C@H]1O,Potency,[1],inactive
same,outcome,[2],inactive
same,outcome,[3],inactive
same,outcome,[4],inactive
same,Potency,[5],inactive
CC1=C2C[C@@H]3[C@@H](CC=C4C[C@@H](O)CC[C@@]43C)[C@@H]2CC[C@]12O[C@H]1C[C@H](C)CN[C@H]1[C@H]2C,Potency,[12],inactive
same,outcome,[7],inactive
same,"viability, percent of control",[6],69.1%
Cc1cc(SCc2sc(-c3ccc(C(F)(F)F)c(F)c3)nc2C)ccc1OCC(=O)O,outcome,[7],inactive
same,"viability, percent of control",[6],93.2%
same,Potency,[9],inactive
same,Potency,[13],68.6 µM (active)
same,activation,[11],-3.79% (inactive)
O=c1[nH]cc(F)c(=O)[nH]1,Potency,[17],5.62 µM (active)
same,Potency,[10],3.98 µM (active)
O=c1oc2ccccc2c(O)c1C(CC(O)c1ccc(-c2ccc(Br)cc2)cc1)c1ccccc1 (stereo not given),Potency,[13],27.3 µM (active)
same,activation,[11],-6.71% (inactive)
C[C@]12CCC(=O)C(O)=C1CC[C@@H]1[C@@H]2CC[C@]2(C)C(=O)CC[C@@H]12,outcome,[2],inactive
same,"viability, percent of control",[6],87.5%
same,Potency,[9],inactive
same,Potency,[13],inactive
same,activation,[10],-6.6% (inactive)
same,activation,[11],2.01% (inactive)
COC1(CS(=O)c2ccccc2)CCN(CCc2c[nH]c3ccc(F)cc23)CC1 (stereo not given),Potency,[12],inactive
same,outcome,[7],inactive
same,Potency,[8],inactive
same,"viability, percent of control",[6],108%
same,Potency,[9],inactive
Cc1sc2c(c1C)C(c1ccc(Cl)cc1)=N[C@@H](CC(=O)OC(C)(C)C)c1nnc(C)n1-2,Potency,[12],inactive
same,outcome,[7],inactive
same,"viability, percent of control",[6],13.5%
same,Potency,[9],23.5 µM (active)
Cn1cc(C2=C(c3cn(C4CCN(Cc5ccccn5)CC4)c4ccccc34)C(=O)NC2=O)c2ccccc21,Potency,[12],inactive
same,outcome,[7],inactive
same,Potency,[8],6.68 µM (active)
same,"viability, percent of control",[6],33.2%
COc1cc(Nc2c(C#N)cnc3cc(OCCCN4CCN(C)CC4)c(OC)cc23)c(Cl)cc1Cl,Potency,[9],20.9 µM (active)
Clc1ccc(COC(Cn2ccnc2)c2ccc(Cl)cc2Cl)cc1 (stereo not given),outcome,[14],inactive
C[C@@H]1[C@@H](CC(C[C@H]2O[C@@H]3O[C@]4(C)CC[C@@H]5[C@H](C)CC[C@@H]([C@H]2C)[C@@]35OO4)C[S+](=O)([O-])c2ccc(COC(=O)N(C)C)cc2)O[C@@H]2O[C@]3(C)CC[C@H]4[C@H](C)CC[C@@H]1[C@@]24OO3 (stereo not given in full),Potency,[12],inactive
same,outcome,[7],inactive
same,"viability, percent of control",[6],39.8%
same,Potency,[9],inactive
NC(=Nc1ccccc1)Nc1ccccc1,Potency,[17],inactive
same,Potency,[13],19.3 µM (active) and 18.8 µM (active)
CC[N+](C)(C)c1cccc(O)c1,Potency,[5],inactive
CNC(=O)c1ccc(N2C(=S)N(c3ccc(C#N)c(C(F)(F)F)c3)C(=O)C23CCC3)cc1F,Potency,[12],inactive
same,outcome,[7],inactive
same,Potency,[8],inactive
same,"viability, percent of control",[6],77.6%
same,Potency,[9],inactive
CN1C[C@H](CNC(=O)OCc2ccccc2)C[C@@H]2c3cccc4c3c(cn4C)C[C@H]21,Potency,[17],inactive
same,outcome,[2],inactive
same,outcome,[3],inactive
same,outcome,[4],inactive
same,Potency,[5],inactive
CNC(=O)N1N=C(c2ccc(N)cc2)c2cc3c(cc2CC1C)OCO3 (stereo not given),Potency,[12],inactive
same,outcome,[7],inactive
same,Potency,[8],inactive
same,"viability, percent of control",[6],20%
same,Potency,[9],inactive
CC(C)n1c(C=C[C@H](O)C[C@H](O)CC(=O)O)c(-c2ccc(F)cc2)c2ccccc21,"viability, percent of control",[6],74.8%
CC(=O)[C@H]1CC[C@H]2[C@@H]3CC[C@H]4C[C@H](O)CC[C@]4(C)[C@H]3C(=O)C[C@]12C,Potency,[17],inactive
same,Potency,[1],inactive
same,outcome,[2],inactive
same,outcome,[3],inactive
same,outcome,[4],inactive
same,Potency,[5],inactive
